Test results as given in PubChem BioAssay AID1159580 (chemical genetic matrix, 2015).
The campaign covered roughly 5,500 compounds. About 2,000 (36%) were called active. Inconclusive results (about 18%) are left out. No stated cut-off is given here; in the data, active means normalized growth mostly below about 0.91 (no sharp cut-off); inconclusive means no clear call, values can overlap the other calls; inactive means mostly above about 0.92. The list shows a part of the results.

Assay: chemical genetic growth profiling, strain panel (AID 1159580);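 further: tested at 20 µM; growth read once vehicle control cultures reached saturation at 30 °C; 1 = growth at the plate median or of vehicle wells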
Conditions: S. cerevisiae deletion strains, growth OD
[1] = locus YMR307W, strain GAS1, stronger effect = lower value
[2] = locus YNL153C, strain GIM3, stronger effect = lower value
[3] = locus YPL241C, strain CIN2, stronger effect = lower value

Measured: normalized growth

CC(=O)O[C@@H]1CC2C(C)(C)[C@@H](O)CC[C@]2(C)C2CC[C@@]3(C)[C@H](c4ccoc4)OC(=O)[C@H]4O[C@]43[C@@]21C (some centres undefined)
inactive: locus YAL021C, strain ccr4, stronger effect = lower value 1.02 | locus YAL026C, strain drs2, stronger effect = lower value 0.989 | locus YAL030W, strain snc1, stronger effect = lower value 0.996 | locus YBL061C, strain skt5, stronger effect = lower value 0.984 | locus YBR009C, strain hhf1, stronger effect = lower value 1 | locus YBR023C, strain chs3, stronger effect = lower value 0.991 | locus YBR171W, strain sec66, stronger effect = lower value 0.993 | locus YBR229C, strain ROT2, stronger effect = lower value 1.01 | locus YBR231C, strain swc5, stronger effect = lower value 0.995 | locus YBR279W, strain paf1, stronger effect = lower value 0.998 | locus YCL011C, strain gbp2, stronger effect = lower value 0.985 | locus YCL016C, strain dcc1, stronger effect = lower value 0.995 | locus YCL029C, strain bik1, stronger effect = lower value 0.997 | locus YCL061C, strain MRC1, stronger effect = lower value 0.994 | locus YCL069W, strain vba3, stronger effect = lower value 0.988 | locus YCR088W, strain abp1, stronger effect = lower value 0.988 | locus YDL005C, strain med2, stronger effect = lower value 0.988 | locus YDL035C, strain GPR1, stronger effect = lower value 0.967 | locus YDL040C, strain nat1, stronger effect = lower value 0.986 | locus YDL074C, strain BRE1, stronger effect = lower value 0.947 | locus YDL101C, strain DUN1, stronger effect = lower value 1.02 | locus YDL134C, strain PPH21, stronger effect = lower value 1 | locus YDL185W, strain tfp1, stronger effect = lower value 1 | locus YDL192W, strain arf1, stronger effect = lower value 0.964 | locus YDR001C, strain nth1, stronger effect = lower value 0.996 | locus YDR069C, strain doa4, stronger effect = lower value 1.01 | locus YDR101C, strain arx1, stronger effect = lower value 0.973 | locus YDR137W, strain rgp1, stronger effect = lower value 0.986 | locus YDR159W, strain sac3, stronger effect = lower value 0.964 | locus YDR162C, strain NBP2, stronger effect = lower value 0.987 | locus YDR195W, strain ref2 0.981 | locus YDR297W, strain sur2, stronger effect = lower value 1.01 | locus YDR318W, strain mcm21, stronger effect = lower value 0.99 | locus YDR334W, strain swr1, stronger effect = lower value 1.01 | locus YDR335W, strain msn5, stronger effect = lower value 0.995 | locus YDR388W, stronger effect = lower value 1.02 | locus YDR392W, strain spt3, stronger effect = lower value 0.968 | locus YDR502C, strain sam2, stronger effect = lower value 1 | locus YEL003W, strain gim4, stronger effect = lower value 0.987 | locus YEL037C, strain rad23, stronger effect = lower value 0.995 | locus YEL061C, strain CIN8 (second series), stronger effect = lower value 0.992 | locus YEL061C, strain CIN8, stronger effect = lower value 1 | locus YER015W, strain faa2, stronger effect = lower value 0.996 | locus YER016W, strain bim1, stronger effect = lower value 0.989 | locus YER110C, stronger effect = lower value 1.02 | locus YER111C, strain swi4, stronger effect = lower value 0.98 | locus YER155C, strain BEM2 (second series), stronger effect = lower value 1.01 | locus YER155C, strain BEM2, stronger effect = lower value 1.02 | locus YER167W, strain BCK2, stronger effect = lower value 0.996 | locus YFR010W, strain ubp6, stronger effect = lower value 0.993 | locus YGL078C, strain dbp3, stronger effect = lower value 1.02 | locus YGL086W, strain mad1, stronger effect = lower value 0.998 | locus YGL167C, strain pmr1, stronger effect = lower value 0.998 | locus YGL173C, strain kem1, stronger effect = lower value 0.998 | locus YGL227W, strain vid30, stronger effect = lower value 0.989 | locus YGL240W, strain doc1, stronger effect = lower value 0.966 | locus YGL248W, strain PDE1, stronger effect = lower value 1.01 | locus YGL253W, strain hxk2, stronger effect = lower value 0.95 | locus YGR135W, strain pre9, stronger effect = lower value 1.04 | locus YGR252W, strain gcn5, stronger effect = lower value 0.975 | locus YHR013C, strain ard1, stronger effect = lower value 0.988 | locus YHR027C, strain rpn1, stronger effect = lower value 0.983 | locus YHR030C, strain SLT2, stronger effect = lower value 1.01 | locus YHR079C, strain IRE1 (second series), stronger effect = lower value 1.01 | locus YHR079C, strain IRE1, stronger effect = lower value 1.02 | locus YHR094C, strain hxt1, stronger effect = lower value 1.01 | locus YHR129C, strain ARP1, stronger effect = lower value 1.01 | locus YHR142W, strain chs7, stronger effect = lower value 0.992 | locus YHR200W, strain rpn10, stronger effect = lower value 1.01 | locus YIL066C, strain RNR3, stronger effect = lower value 0.967 | locus YIL073C, strain SPO22, stronger effect = lower value 1.03 | locus YIL125W, strain kgd1, stronger effect = lower value 1.01 | locus YIR030C, strain dcg1, stronger effect = lower value 1 | locus YJL092W, strain hpr5, stronger effect = lower value 0.995 | locus YJL095W, strain BCK1 (second series), stronger effect = lower value 1.01 | locus YJL095W, strain BCK1, stronger effect = lower value 1.01 | locus YJL115W, strain asf1, stronger effect = lower value 0.997 | locus YJL129C, strain trk1, stronger effect = lower value 0.976 | locus YJL134W, strain LCB3, stronger effect = lower value 1.01 | locus YJL154C, strain vps35, stronger effect = lower value 0.994 | locus YJL164C, strain tpk1, stronger effect = lower value 1 | locus YJL166W, strain qcr8, stronger effect = lower value 0.988 | locus YJL168C, strain set2, stronger effect = lower value 1.01 | locus YJL187C, strain SWE1 (second series), stronger effect = lower value 1.02 | locus YJL187C, strain SWE1, stronger effect = lower value 0.991 | locus YJR043C, strain POL32, stronger effect = lower value 0.979 | locus YJR066W, strain TOR1, stronger effect = lower value 0.966 | locus YKL009W, strain mrt4, stronger effect = lower value 0.964 | locus YKL068W, stronger effect = lower value 1.01 | locus YKL085W, strain MDH1 (second series), stronger effect = lower value 1 | locus YKL085W, strain MDH1, stronger effect = lower value 1 | locus YKL160W, strain elf1, stronger effect = lower value 0.997 | locus YKR001C, strain vps1, stronger effect = lower value 1 | locus YKR026C, strain gcn3, stronger effect = lower value 1 | locus YKR091W, strain srl3, stronger effect = lower value 1 | locus YLL001W, strain dnm1, stronger effect = lower value 0.996 | locus YLL026W, stronger effect = lower value 0.997 | locus YLL041C, strain sdh2, stronger effect = lower value 0.997 | locus YLR027C, strain aat2, stronger effect = lower value 0.999 | locus YLR039C, strain RIC1, stronger effect = lower value 0.981 | locus YLR058C, strain SHM2, stronger effect = lower value 1 | locus YLR102C, strain apc9, stronger effect = lower value 1.01 | locus YLR113W, strain HOG1, stronger effect = lower value 0.968 | locus YLR221C, strain rsa3, stronger effect = lower value 0.987 | locus YLR258W, strain gsy2, stronger effect = lower value 1.01 | locus YLR262C, strain YPT6 (second series), stronger effect = lower value 0.967 | locus YLR262C, strain YPT6, stronger effect = lower value 0.974 | locus YLR268W, strain sec22, stronger effect = lower value 0.967 | locus YLR320W, strain mms22, stronger effect = lower value 0.989 | locus YLR330W, strain CHS5, stronger effect = lower value 0.999 | locus YLR342W, strain FKS1, stronger effect = lower value 0.992 | locus YLR357W, strain rsc2, stronger effect = lower value 1.03 | locus YLR370C, strain arc18, stronger effect = lower value 1.01 | locus YLR371W, strain rom2, stronger effect = lower value 1.03 | locus YLR384C, strain iki3, stronger effect = lower value 0.992 | locus YLR418C, strain cdc73, stronger effect = lower value 0.968 | locus YML016C, strain PPZ1, stronger effect = lower value 1.01 | locus YML032C, strain rad52, stronger effect = lower value 0.997 | locus YML120C, strain ndi1, stronger effect = lower value 1 | locus YML124C, strain tub3, stronger effect = lower value 1 | locus YMR058W, strain fet3, stronger effect = lower value 1.01 | locus YMR078C, strain ctf18, stronger effect = lower value 1.01 | locus YMR125W, strain sto1, stronger effect = lower value 1.02 | locus YMR129W, stronger effect = lower value 0.993 | locus YMR205C, strain PFK2, stronger effect = lower value 0.993 | locus YMR223W, strain ubp8, stronger effect = lower value 1.01 | locus YMR231W, strain pep5, stronger effect = lower value 0.959 | [1] 0.953 | locus YNL067W, strain RPL9B, stronger effect = lower value 1.05 | locus YNL071W, strain lat1, stronger effect = lower value 0.993 | [2] 1.04 | locus YNL183C, strain NPR1, stronger effect = lower value 0.976 | locus YNL209W, strain ssb2, stronger effect = lower value 0.992 | locus YNL233W, strain BNI4, stronger effect = lower value 1.01 | locus YNL248C, strain rpa49, stronger effect = lower value 0.995 | locus YNL250W, strain rad50, stronger effect = lower value 1.04 | locus YNL271C, strain bni1, stronger effect = lower value 0.999 | locus YNL298W, strain CLA4, stronger effect = lower value 0.991 | locus YNL307C, strain MCK1, stronger effect = lower value 1.01 | locus YNL322C, strain KRE1 (second series), stronger effect = lower value 0.989 | locus YNR049C, strain mso1, stronger effect = lower value 0.994 | locus YNR052C, strain pop2, stronger effect = lower value 1.02 | locus YOL006C, strain TOP1, stronger effect = lower value 0.891 | locus YOL012C, strain htz1 1.11 | locus YOL147C, strain pex11, stronger effect = lower value 0.996 | locus YOR001W, strain rrp6, stronger effect = lower value 0.981 | locus YOR061W, strain CKA2, stronger effect = lower value 0.985 | locus YOR069W, strain VPS5, stronger effect = lower value 1.01 | locus YOR070C, strain gyp1, stronger effect = lower value 0.988 | locus YOR080W, strain dia2, stronger effect = lower value 0.99 | locus YOR083W, strain WHI5, stronger effect = lower value 1 | locus YOR106W, strain vam3, stronger effect = lower value 0.984 | locus YOR136W, strain idh2, stronger effect = lower value 1 | locus YOR144C, strain elg1, stronger effect = lower value 1 | locus YOR184W, strain ser1, stronger effect = lower value 0.949 | locus YOR231W, strain MKK1, stronger effect = lower value 0.998 | locus YOR265W, strain rbl2, stronger effect = lower value 1 | locus YOR270C, strain vph1, stronger effect = lower value 0.912 | locus YOR290C, strain snf2, stronger effect = lower value 0.978 | locus YOR316C, strain cot1, stronger effect = lower value 1.01 | locus YPL051W, strain arl3, stronger effect = lower value 1.01 | locus YPL078C, strain atp4, stronger effect = lower value 0.991 | locus YPL106C, strain sse1, stronger effect = lower value 1.01 | locus YPL240C, strain hsp82, stronger effect = lower value 0.989 | [3] 1 | locus YPL256C, strain CLN2, stronger effect = lower value 1.06 | locus YPR119W, strain clb2, stronger effect = lower value 1.02 | locus YPR141C, strain kar3, stronger effect = lower value 1.01 | locus YPR163C, strain tif3, stronger effect = lower value 1 | locus YPR167C, strain met16, stronger effect = lower value 1 | strain wtn01, stronger effect = lower value 0.976
active: locus YBR021W, strain FUR4, stronger effect = lower value 0.823

CC[C@H](CO)Nc1nc(NCc2ccccc2)c2ncn(C(C)C)c2n1
inactive: locus YAL013W, strain DEP1, stronger effect = lower value 1.01 | locus YAL040C, strain CLN3, stronger effect = lower value 0.992 | locus YCL061C, strain MRC1 (second series), stronger effect = lower value 1 | locus YDR150W, strain NUM1, stronger effect = lower value 0.992 | locus YDR363W, strain ESC2, stronger effect = lower value 0.991 | locus YER002W, strain NOP16, stronger effect = lower value 1.03 | locus YGR078C, strain PAC10, stronger effect = lower value 0.995 | locus YGR229C, strain SMI1, stronger effect = lower value 1.04 | [1] 0.967 | locus YNL128W, strain TEP1, stronger effect = lower value 1.03 | [2] 1 | locus YNL175C, strain NOP13, stronger effect = lower value 1 | locus YNL197C, strain WHI3, stronger effect = lower value 1 | locus YNL224C, strain SQS1, stronger effect = lower value 1.01 | locus YNL322C, strain KRE1, stronger effect = lower value 1.02 | locus YOR083W, strain WHI5 (second series), stronger effect = lower value 1.01 | [3] 0.997
